Here are results for 15 compounds from PubChem BioAssay.

Assay [1] concerns Human papillomavirus type 1a protein E7 (residues 44-93). As to the kind of experiment: small molecules binding HPV E7 44-93 – biochemical, small-molecule microarray, residues 44-93, 635 nm fluorescence, primary screen (AID 1108).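 Note: E7 fragment applied at 1 µg/mL in TBST for 1 h at 4 C; score combines spot fluorescence with its signal to noise ratio.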 The settings on record: fluorescence 635 nm, higher = more signal.
Assay [2] is described as follows: hepatitis C replication reporter changes, two-sided – Huh7 cells, luciferase reporter, HCV replication inhibitor project, primary screen (AID 1109).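 Note: huh7 hepatoma cells harbouring a luciferase neomycin HCV replicon reporter; luciferase luminescence as measure of HCV replicon replication; test concentration not given here.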 The following applies: Huh7 HCV replicon luciferase reporter, 48 h; higher = more signal. On the technique in general: In a reporter assay the amount or activity of a reporter protein is the signal.
Assay [3] has as its target Left-right determination factor 2 (Homo sapiens) (UniProt O00292). Put plainly: small molecules binding LEFTY2 protein – biochemical, small-molecule microarray, 635 nm fluorescence scan, primary screen (AID 1110). The settings on record: higher = more signal.
For assay [4], the target named is Calmodulin-1 (Homo sapiens) (UniProt P0DP23). As to the kind of experiment: small molecules binding calmodulin-1 with EGTA – biochemical, small-molecule microarray, Cy5-labelled CALM1, profiling panel (AID 1111).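 Note: labelled calmodulin applied in Tris saline Tween buffer holding calcium plus EGTA and DTT.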 The following applies: Cy5-CALM1 binding fluorescence, higher = more signal.
Assay [5] shares this target. As to the kind of experiment: small molecules binding Ca-loaded calmodulin-1 – biochemical, small-molecule microarray, Cy5-labelled CALM1, plus calcium, artefact control for SMM control-protein annotation, profiling panel (AID 1112).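 Note: score merges spot fluorescence with signal to noise from triplicate slides.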 The following applies: Cy5-CALM1 binding fluorescence, higher = more signal.
Assay [6] is described as follows: probe aWnt5a binding to arrayed compounds – biochemical, biotinylated probe, 635/667 nm fluorescence, primary screen (AID 1113).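 Note: score merges 667 nm fluorescence intensity with signal-to-noise per printed feature.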 The following applies: small-molecule microarray, higher = more signal.
Assay [7] is described as follows: probe aShh binding to arrayed compounds – biochemical, biotinylated probe, 635/667 nm fluorescence, primary screen (AID 1114).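 Note: probe is biotin-labelled aShh protein from a stem cell growth factor screen; measures binding of labelled protein to compounds printed on the slide; score merges feature fluorescence at 667 nm with signal-to-noise.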 The following applies: small-molecule microarray, higher = more signal.
The nature of assay [8]: probe aNog binding to arrayed compounds – biochemical, biotinylated probe, 635/667 nm fluorescence, primary screen (AID 1115).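 Note: probe is biotinylated aNog protein used at 0.15 µg/mL for 1 h at 4 C; z-score combines 667 nm fluorescence of each spot with its signal to noise.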 The settings on record: small-molecule microarray, higher = more signal.
Assay [9] addresses Torsin-1A-interacting protein 1 (Homo sapiens) (UniProt Q5JTV8). As to the kind of experiment: compound microarray binding of lysate hLAP1 – cell lysate, small-molecule microarray, COS7 lysate, 635/667 nm fluorescence, primary screen (AID 1116). The settings on record: 635 nm fluorescence, higher = more signal.
Assay [10] concerns the target Alpha-bungarotoxin (Bungarus multicinctus) (UniProt P60615). Put plainly: compounds binding labelled alpha-BTX control protein – biochemical, small-molecule microarray, Alexa647 label, 635/667 nm fluorescence, artefact control for SMM control protein annotation, profiling panel (AID 1117). The following applies: alpha-BTX-A647 binding fluorescence, higher = more signal.

Left-right determination factor 2 (Homo sapiens), sequence (O00292 whole entry, looked up): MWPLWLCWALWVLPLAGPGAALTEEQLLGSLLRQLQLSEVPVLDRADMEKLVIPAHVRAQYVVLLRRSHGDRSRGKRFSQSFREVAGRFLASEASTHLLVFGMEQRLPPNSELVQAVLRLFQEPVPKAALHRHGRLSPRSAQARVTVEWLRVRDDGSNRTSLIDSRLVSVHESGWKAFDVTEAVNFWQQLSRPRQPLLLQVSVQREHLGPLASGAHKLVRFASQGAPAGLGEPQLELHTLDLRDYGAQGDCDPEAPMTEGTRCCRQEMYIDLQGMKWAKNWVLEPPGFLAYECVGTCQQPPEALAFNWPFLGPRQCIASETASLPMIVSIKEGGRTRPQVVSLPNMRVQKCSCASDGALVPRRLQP
Alpha-bungarotoxin (Bungarus multicinctus), sequence (P60615 whole entry, looked up): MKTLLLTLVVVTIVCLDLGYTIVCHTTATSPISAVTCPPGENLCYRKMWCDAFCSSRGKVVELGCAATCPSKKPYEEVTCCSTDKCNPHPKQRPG
Torsin-1A-interacting protein 1 (Homo sapiens), sequence (Q5JTV8 whole entry, looked up): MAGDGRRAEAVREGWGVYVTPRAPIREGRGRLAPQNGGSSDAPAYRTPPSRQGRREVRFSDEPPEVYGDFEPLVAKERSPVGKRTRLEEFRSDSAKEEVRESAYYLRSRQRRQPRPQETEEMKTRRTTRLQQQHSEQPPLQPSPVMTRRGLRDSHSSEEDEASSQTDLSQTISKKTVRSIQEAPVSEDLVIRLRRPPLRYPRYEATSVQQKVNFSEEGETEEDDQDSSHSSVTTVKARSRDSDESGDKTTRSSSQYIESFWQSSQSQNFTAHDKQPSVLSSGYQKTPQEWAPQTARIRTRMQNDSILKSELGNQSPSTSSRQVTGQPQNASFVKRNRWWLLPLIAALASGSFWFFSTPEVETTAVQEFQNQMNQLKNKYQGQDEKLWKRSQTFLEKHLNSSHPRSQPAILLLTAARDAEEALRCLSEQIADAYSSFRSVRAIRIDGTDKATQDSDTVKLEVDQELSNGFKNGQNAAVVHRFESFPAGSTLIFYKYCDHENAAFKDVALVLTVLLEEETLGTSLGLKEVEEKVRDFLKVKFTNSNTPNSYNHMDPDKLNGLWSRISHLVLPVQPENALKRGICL

In the case of `CC(C)[Si](C#CCCCC#N)(O[C@H](c1ccccc1)c1cn([C@H](CO)Cc2ccccc2)nn1)C(C)C`, the composite z-score is 0.385 in assay [1]; 0.36 in assay [3]; 1.11 in assay [4]; 0.295 in assay [5]; -0.0459 in [6]; -0.0793 in assay [7]. The composite z-score in assay [8] is 0.0392; in assay [9] it was 0.222; in [10], 0.559. Further, in assay [2], the z-score was -1.33.

Consider `C[N+](C)(C)CCCCCCNC(=O)[C@H]1C[C@H]2C(=O)N[C@@H](Cc3ccccc3)C(=O)N2[C@H]1c1ccc(O)cc1`, for which the composite z-score in assay [1] was -0.306; in [3], 1.09; in [4] it was -0.667; in [5], -0.973; in [6], 0.0873; in [7], -0.0146. Further, the values for the composite z-score in assay [8], in assay [9] and in assay [10] were -0.175, 0.302 and 0.966, respectively. In addition, the z-score in assay [2] was determined as 0.975.

For the compound `C=CCOC(=O)[C@H]1[C@@H]2C(=O)O[C@@H](c3ccccc3)[C@@H](c3ccccc3)N2[C@@H](c2ccc(OCCOC(=O)[C@@H]3C[C@@H]4C(=O)N[C@@H](CCCCN(C)C)C(=O)N4[C@@H]3c3ccc(O)cc3)cc2)[C@]12C(=O)Nc1ccccc12`, the composite z-score was -0.541 in assay [1]; 1.08 in assay [3]; -1.35 in [4]; -1.07 in [5]; -0.124 in assay [6]; -0.0709 in [7]. The composite z-score in [8] is -0.106; in assay [9], 1.17; in assay [10], -0.23. In assay [2], this compound yielded a z-score of -2.88.

Regarding `CC1CC/C=C\[C@H]2OC34C=CCN(C(C)C)C(=O)[C@H]3N(CCCCCCO)C(=O)[C@@H]4C2C(=O)O1` (stereo not given in full), the composite z-score is -1.9 in [1]; -0.83 in assay [3]; -0.295 in assay [4]; 0.571 in assay [5]; -0.15 in assay [6]; -0.117 in assay [7]. The composite z-score is 0.0595 in assay [8], -0.673 in assay [9] and -0.706 in assay [10]. The z-score in assay [2] was -0.729.

As to `C=C(/C(=C/C[C@H](OC(C)=O)c1cccc(OCCO)c1)c1cnc2ccccc2c1)C(C)C`, the composite z-score in assay [1] was 1.05; in [3], 0.524; in assay [4], -0.309; in [5], -0.502; in assay [6], -0.118; in [7], -0.264. The results for the composite z-score in assay [8], in [9] and in [10] were 0.0811, 0.235 and 1.19, respectively. Also, the z-score in [2] was -2.31.

In the case of `CCOC(=O)C[C@H]1[C@H](OC(=O)c2cc3ccccc3oc2=O)[C@@H](NC(=O)c2ccc(-c3ccccc3)cc2)c2cc(OCCCO)ccc2N1C(=O)c1ccccc1`, the composite z-score in assay [1] is 1.4; in [3], 1.16; in assay [4], 0.536; in assay [5], -0.15; in assay [6], -0.0203; in assay [7], 0.199. Besides, the composite z-score in assay [8] came out at 0.161; in [9], 0.959; in [10], 0.727. For the same compound, the z-score in assay [2] is -0.659.

Regarding `COCCOC(=O)N1C(=O)[C@@]2(c3cc(C#CC4=CCCCC4)ccc31)[C@H](c1ccc(OCCO)cc1)N1[C@H](c3ccccc3)[C@H](c3ccccc3)OC(=O)[C@H]1[C@@H]2C(=O)NC[C@H](O)c1ccccc1`, the composite z-score in [1] was 1.33; in [3] it was 0.958; in assay [4], 0.868; in assay [5], 0.458; in assay [6], -0.0297; in assay [7], 0.107. The composite z-score is 0.802 in [8], 1.06 in [9] and 1.19 in [10]. Also, in assay [2], the z-score is -1.88.

On to `C=C(C)[C@@H]1CC=C(C(O)C2C=CC3C(=O)N(c4ccccc4)C(=O)C3N2Nc2ccccc2F)CC1` (stereo not given in full), for which the composite z-score was 1.46 in assay [1]; 0.341 in assay [3]; 1.41 in assay [4]; 0.797 in [5]; 0.0003 in [6]; -0.0858 in assay [7]. Moreover, the composite z-score in assay [8] was found to be 1.4; in assay [9], 1.04; in [10], 1.19. In assay [2], this compound showed a z-score of -0.0769.

In the case of `C=CCOC(=O)[C@H]1[C@@H]2C(=O)O[C@@H](c3ccccc3)[C@@H](c3ccccc3)N2[C@@H](c2ccc(OCCOC(=O)[C@@H]3C[C@@H]4C(=O)N5CCC[C@H]5C(=O)N4[C@@H]3c3ccc(O)cc3)cc2)[C@]12C(=O)Nc1ccc(I)cc12`, the composite z-score was -0.0566 in [1]; 0.621 in assay [3]; 0.793 in assay [4]; 0.29 in assay [5]; -0.117 in [6]; -0.155 in [7]. In addition, the composite z-score in assay [8] stood at 0.633; in assay [9] it was 0.521; in [10] it was 0.881. For the same compound, in assay [2], the z-score is -1.71.

Take `COCCOC(=O)N1C(=O)[C@@]2(c3cc(C#CC4=CCCCC4)ccc31)[C@H](c1ccccc1OCCO)N1[C@H](c3ccccc3)[C@H](c3ccccc3)OC(=O)[C@H]1[C@@H]2C(=O)N1CCCCCCC1`: the composite z-score in assay [1] is 1.38; in assay [3], 0.225; in [4] it was -0.529; in [5] it was 0.258; in [6], -0.0327; in [7], -0.493. For the same compound, the composite z-score in [8] is -0.345; in assay [9], 1.08; in assay [10], 0.973. In assay [2], this compound registered a z-score of -2.94.

Take `NC(N)=NCCCn1cc(CNC(=O)[C@@H](N)Cc2ccccc2)nn1`: the composite z-score is -0.15 in assay [1]; 0.566 in assay [3]; -0.806 in assay [4]; -0.458 in [5]; -0.128 in assay [6]; -0.0146 in assay [7]. For the same compound, the composite z-score in assay [8] came out at 0.0472; in [9], 0.984; in assay [10] it was 0.0071. In addition, the z-score in assay [2] was -0.332.

In the case of `CCOC(=O)C[C@H]1[C@H](OC(=O)c2ccc(C(=O)c3ccccc3)cc2)[C@@H](NC(=O)Cc2ccc(OC)cc2)c2cc(OCCCO)ccc2N1C(=O)c1ccccc1`, the composite z-score is 0.41 in [1]; 0.117 in assay [3]; 0.0574 in assay [4]; 0.425 in assay [5]; 0.112 in assay [6]; -0.237 in assay [7]. Besides, the composite z-score in assay [8] was determined as 0.0775; in assay [9], 0.516; in assay [10], 0.168. The compound further registered a z-score in assay [2] of -1.15.

Take `[N-]=[N+]=NCc1ccccc1[C@@H]1OC(c2ccc(OCCCO)cc2)=N[C@]1(CCS(=O)(=O)c1ccccc1)C(=O)NCC(O)CO` (stereo not given in full): the composite z-score is 0.711 in [1]; -0.275 in [3]; 2.14 in assay [4]; 0.701 in assay [5]; 0.0799 in assay [6]; 0.0062 in [7]. For the same compound, the composite z-score in [8] stood at 0.975; in assay [9], 4.4; in [10], 2.17. Besides, the z-score in [2] is -1.2.

Regarding `COCCOC(=O)N1C(=O)[C@@]2(c3cc(C#CC4=CCCCC4)ccc31)[C@H](c1ccc(O)cc1)N1[C@H](c3ccccc3)[C@H](c3ccccc3)OC(=O)[C@H]1[C@@H]2C(=O)N1CCN(c2ncccn2)CC1`, the composite z-score in [1] was -0.444; in assay [3], -0.742; in assay [4] it was -0.676; in [5] it was 0.451; in assay [6], -0.195; in [7], -0.138. The composite z-score is -0.445 in assay [8], -0.201 in [9] and -1.11 in assay [10]. Also, the z-score in [2] was -0.131.

With `O=C1C2C=CC(C(O)c3ccc(Br)cc3)N(Nc3ccccc3F)C2C(=O)N1c1ccccc1` (stereo not given), the composite z-score was 0.861 in [1]; -0.134 in assay [3]; 0.0034 in assay [4]; 0.666 in assay [5]; -0.0718 in assay [6]; -0.0626 in assay [7]. The composite z-score in [8] is -0.571; in assay [9], -0.147; in assay [10], 0.225. The compound further came in with a z-score in [2] of -0.445.
